# Laboratory results: PubChem BioAssay (NCI)
# About 83,000 compounds went through this panel and 20% of them were active in at least one assay; those are over-represented in the sample as a whole.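 Results are percent growth after 48 hours of single-concentration exposure. 100 means growth as in untreated cells, lower positive values show inhibition; negative values down to -100 show cell death.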 Unmarked numbers belong to inactive results. The source made the active and inactive calls. How the source made its calls: active means growth percent below 10; inactive means the rest.
# Assays:
# Test in all cases: NCI-60 one-dose screen, 48 h (100 = growth as untreated, 0 = no growth, -100 = all killed)
# Conditions in all cases: 10 µM unless noted
# [1] = test system: SK-MEL-2 melanoma
# [2] = test system: EKVX NSCLC
# [3] = test system: SN12C renal
# [4] = test system: UO-31 renal
# [5] = test system: TK-10 renal
# [6] = test system: ACHN renal
# [7] = test system: CAKI-1 renal
# [8] = test system: A498 renal
# [9] = test system: MOLT-4 leukemia
# [10] = test system: SR leukemia
# [11] = test system: RPMI-8226 leukemia
# [12] = test system: OVCAR-8 ovarian
# [13] = test system: OVCAR-5 ovarian
# [14] = test system: OVCAR-4 ovarian
# [15] = test system: SK-OV-3 ovarian
# [16] = test system: IGROV1 ovarian
# [17] = test system: OVCAR-3 ovarian
# [18] = test system: HS 578T breast
# [19] = test system: NCI/ADR-RES ovarian
# [20] = test system: CCRF-CEM leukemia
Structure (SMILES),growth [1],growth [2],growth [3],growth [4],growth [5],growth [6],growth [7],growth [8],growth [9],growth [10],growth [11],growth [12],growth [13],growth [14],growth [15],growth [16],growth [17],growth [18],growth [19],growth [20]
COc1cc(/C=C/C(=O)c2c(C)oc3nc[nH]c(=O)c23)ccc1O,109%,97.9%,97.2%,84.3%,135%,101%,87.1%,94.8%,104%,126%,122%,103%,96.5%,101%,103%,100%,108%,93%,101%,
COc1ccc(CNC(=O)COc2ccc(/C=N/Nc3nc4ccccc4s3)cc2)cc1,63.9%,52%,30.8%,60.7%,86.9%,8.13% (active),27.9%,-19.5% (active),76.5%,,27.3%,22.3%,66.9%,-37.5% (active),,28.8%,25.3%,13.3%,23.3%,62.4%
COc1cc(NCC(O)CN(CC(C)C)C2CCCC2)c2ncccc2c1 (stereo unspecified),98.3%,83.2%,86.4%,71.7%,110%,80.2%,94.6%,71.5%,,80.1%,94.6%,86.5%,101%,42.3%,93.3%,88.8%,63.7%,73.3%,,114%
CS(=O)(=O)Nc1cc(-c2ccc3ncnc(Nc4ccc5[nH]ncc5c4)c3c2)cnc1Cl,63.1%,62.3%,67.8%,64.1%,65.6%,83.8%,51.9%,24.5%,75.3%,63.2%,102%,86%,59.8%,84.7%,76%,42.5%,59.2%,21.7%,91.2%,
COc1cc(-c2cc(=O)oc3cc(O)ccc23)cc(OC)c1OC,101%,89.8%,79%,72.2%,110%,89.3%,74%,101%,92.9%,97.6%,41.8%,84.9%,103%,73%,135%,94%,88.4%,88.5%,88.3%,
COc1ccc(-c2c[nH]c(C(=O)O)c2-c2cc(OC)c3c(c2OC)OCO3)cc1,109%,105%,99.9%,90.3%,116%,100%,86.4%,95%,102%,106%,140%,101%,96.5%,100%,119%,103%,109%,99.9%,99.2%,
O=C(/C=C\c1ccc(OCCCCCC[P+](c2ccccc2)(c2ccccc2)c2ccccc2)cc1)c1ccc2c(c1)OCCO2,-42.9% (active),23.9%,2.08% (active),4.82% (active),-9.1% (active),5.03% (active),2.91% (active),-30% (active),-20.6% (active),-18.9% (active),-41.7% (active),1.04% (active),13.9%,-3.06% (active),-23.8% (active),5.29% (active),-27% (active),7.53% (active),78.1%,
O=C(N/N=C/c1cccc(O)c1)c1ccccc1Nc1cccc(C(F)(F)F)c1,111%,69.9%,93.5%,58%,97.5%,95.4%,36.9%,92.3%,,,87.5%,75%,92.3%,58.9%,78.4%,95.3%,62.1%,91.8%,83.4%,3.83% (active)
O=C1Nc2c(ccc(Cl)c2Cl)/C1=C/c1ccc(O)cc1,108%,62.1%,97.4%,61.8%,101%,87.6%,59.7%,115%,77.3%,42%,78.6%,92.3%,90.6%,72.9%,86.4%,42.6%,92.9%,89%,96.6%,
O=C(N=Nc1c(O)[nH]c2ccc(F)cc12)c1cc2ccccc2[nH]1,91%,89%,91.2%,76.2%,106%,100%,80.7%,,99.2%,95.1%,92%,97.2%,103%,99.9%,110%,79.3%,101%,101%,100%,99.5%
COc1ccc(/C(C)=N/NC(=O)CSc2nc3ccccc3c(=O)n2Cc2ccc(S(N)(=O)=O)cc2)c(OC)c1,115%,89.9%,100%,80%,108%,105%,89.9%,,97.9%,95.6%,116%,100%,99%,101%,114%,104%,111%,102%,100%,104%
COc1ccc(C(=O)c2cc(C)c(OC)c(C)c2)c(OC)c1N(C(=O)C(Cl)Cl)C(=O)C(Cl)Cl,27.2%,56.9%,35.5%,37.8%,43.8%,22.2%,43.2%,,22.6%,20.7%,19.9%,16%,33.1%,62.1%,1.2% (active),31.3%,-13.4% (active),22.1%,-1.2% (active),10.7%
C=C1C(=O)O[C@H]2[C@H]1CC/C(CNC(=O)/C=C/c1ccc(Br)cc1)=C\CC[C@@]1(C)O[C@@H]21,-18% (active),-47.8% (active),-66.5% (active),-98.2% (active),-67.9% (active),-58.6% (active),-91.8% (active),,-22.7% (active),0.986% (active),-33.7% (active),2.52% (active),-51.4% (active),44.7%,46.6%,-27.9% (active),-91.4% (active),-7.13% (active),38.5%,-2.6% (active)
Cc1ccc(C(=O)Nc2ccccc2C(=O)N/N=C(\c2ccccc2)c2ccccn2)cc1,41.4%,13.1%,28.9%,3.57% (active),47.2%,15.1%,10.5%,,15.8%,16.8%,16%,19.5%,43.3%,9.94% (active),8.33% (active),24%,22.5%,68.3%,13.3%,8.79% (active)
CCOc1cc(CNc2ccc(N3CCOCC3)c(C(=O)O)c2)ccc1OC,98.7%,96.9%,94.2%,98.1%,94.7%,108%,102%,,104%,94.2%,100%,95.2%,102%,102%,120%,103%,105%,95.6%,102%,106%
CC(C)NC(=O)N1C(=O)CCC1NNC(=O)c1ccc([N+](=O)[O-])cc1 (stereo unspecified),93.1%,110%,102%,92%,101%,106%,100%,,98.7%,94.9%,110%,111%,103%,97.9%,113%,104%,105%,117%,95%,104%
N#Cc1cc(-c2nc3ccccc3s2)c(=O)n(NS(=O)(=O)c2ccc(Cl)cc2)c1N,102%,100%,97.8%,70.4%,139%,95.5%,80.5%,,107%,110%,100%,110%,102%,103%,83.7%,95.5%,107%,99.7%,104%,107%
CCc1c(Nc2ccc(C)cc2)nc(N)[nH]c1=O,98.1%,92.1%,92.4%,85.8%,104%,103%,91.7%,,101%,87.9%,103%,102%,101%,108%,114%,102%,119%,111%,106%,104%
O=C(NNc1nc(Cl)nc(N2CCN(C(c3ccccc3)c3ccccc3)CC2)n1)c1ccccc1,-27% (active),64%,-24.2% (active),68.9%,126%,-39% (active),-51.9% (active),,-39.2% (active),-37.4% (active),57.8%,3.15% (active),88.7%,-16.1% (active),128%,-92.6% (active),-90.5% (active),36.3%,20.7%,-25.1% (active)
COc1ccc(CC(C)=C(c2ccc(OCCN(C)C)cc2)c2ccc(OCCN(C)C)cc2)cc1,108%,88.5%,75.2%,60.6%,99.6%,98%,84%,,64.6%,-13.2% (active),56.2%,86%,86.8%,90.1%,85.7%,74.6%,83.8%,74.6%,86.4%,17.1%
O=C(Nc1nc(-c2ccc(Br)cc2)cs1)c1cc(-c2ccc(Br)cc2)nc2ccc(Cl)cc12,93.9%,77.8%,85.1%,64.2%,115%,85%,79.3%,,80.6%,70.4%,85%,88.1%,104%,82.5%,78.2%,60.5%,86.9%,95.2%,89.7%,77.8%
